FPRL1 binder: human FPRL1 ligand, with FPR counter-screen. P25090. FPRL1-expressing cells, fluorescent ligand binding inhibition, flow cytometry. inhibition, % (concentration not given with the values). 24,000 compounds, 0.3% hits. AID 441;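 also: 0% = buffer alone and 100% = receptor blocker peptide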
Target sequence (P25090 whole entry, looked up): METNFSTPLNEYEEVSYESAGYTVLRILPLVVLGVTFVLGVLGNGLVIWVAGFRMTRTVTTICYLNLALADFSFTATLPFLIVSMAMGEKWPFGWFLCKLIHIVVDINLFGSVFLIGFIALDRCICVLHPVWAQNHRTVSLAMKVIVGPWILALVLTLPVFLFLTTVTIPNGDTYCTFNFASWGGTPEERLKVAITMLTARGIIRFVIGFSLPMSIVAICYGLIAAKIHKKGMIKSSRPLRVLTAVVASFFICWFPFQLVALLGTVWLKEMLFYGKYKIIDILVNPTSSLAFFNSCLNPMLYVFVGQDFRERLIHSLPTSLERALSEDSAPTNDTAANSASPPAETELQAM
LNCaP diff act: promotes differentiation of LNCaP prostate cells. flow cytometry side scatter, 4 d. side scatter shift, % at 10 µM. 24,000 compounds, 0.56% hits;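 active = side scatter shift above 30%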;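 also: androgen-responsive LNCaP prostate cancer cells in charcoal-stripped serum medium; percent of cells past a gate set so DMSO wells show 10% shift; higher shift means more granular cells and more differentiation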
QS inhibitor: blocks AIP-induced quorum sensing reporter in S. aureus; inhibition, % at 2 µM; 24,000 compounds, 0.3% hits; S. aureus RN6390 RNAIII-GFP reporter, flow cytometry 3 h;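 active = share of bacteria positive for the green fluorescent reporter and its mean brightness both inhibited by 50% or more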;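 also: 0% = AIP-stimulated control and 100% = unstimulated bacteria without AIP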
FPR binder: binds the human formylpeptide receptor FPR; FPR-expressing cells, fluorescent ligand binding, flow cytometry; 24,000 compounds, 0.74% hits; inhibition, % (no concentration beside the values); AID 440;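 also: 0% = buffer wells and 100% = receptor blocker peptide wells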
* marks the source's active call; other numbers are inactive results; . = no result shown. In the library only some 1.9% were active in any assay of this set; here they are far more common. Rule as the data show it, unless noted: active = inhibition above about 30%; inconclusive = no clear call, values can overlap the other calls; inactive = below that.

SMILES | FPRL1 binder | LNCaP diff act | QS inhibitor | FPR binder
COc1ccc(-c2nc(C#N)c(NCCCN3CCOCC3)o2)cc1 | 3.0 | 5.0 | 2.9 | 2.0
CCN(CC)CCn1c(=N)n(CCO)c2ccccc21 | -5.3 | 2.0 | 0.0 | 2.1
O=c1oc(-c2ccco2)nc2ccccc12 | 4.0 | 30.0* | -1.1 | 0.8
Cc1nc2scc(-c3ccco3)c2c(=O)n1/N=C/N(C)C | -0.2 | 15.0 | -0.8 | 16.8
CC(C)Cc1cc(C(=O)Nc2sc3c(c2C#N)CCCC3)no1 | -8.1 | 12.0 | 55.2* | 7.1
CC(C)NC(=O)CCNC(=O)c1ccc(F)cc1 | -3.2 | 5.0 | -0.9 | -4.6
Cc1ccc(/C(O)=C2/C(=O)C(=O)N(CCCn3ccnc3)C2c2ccccn2)cc1 (stereo not given) | -0.7 | . | . | -29.0
O=C(CCc1nc(-c2ccccc2F)no1)NC1CCN(Cc2ccccc2)CC1 | -1.9 | 15.0 | -6.9 | -1.2
CCOC(=O)N1CCC(NC(=O)CCc2c(C)nc3c(c(C)nn3C(C)(C)C)c2C)CC1 | -1.8 | 5.0 | 12.9 | 4.5
CCC(=O)Nc1cc2nn(-c3ccccc3)nc2cc1Cl | 0.3 | 10.0 | 0.4 | -0.7
CC(=O)C1=C(O)C(=O)N(Cc2cccnc2)C1c1ccccc1Cl (stereo not given) | 11.5 | . | . | 15.2
Cc1cccc(N2CCN(C(=O)CCn3c(=S)[nH]c4cc5c(cc4c3=O)OCO5)CC2C)c1 (stereo not given) | -5.6 | 8.0 | 31.1 | 1.3
Cc1ccc(-c2noc(CCC(=O)NCCCN3CCN(c4cccc(Cl)c4)CC3)n2)cc1 | -0.3 | 44.0* | 0.6 | -3.0
Cc1oc2cc(O)cc(O)c2c(=O)c1-c1ccc2c(c1)OCCCO2 | 23.0 | . | . | 31.4*
CCOc1ccc(C(C)=O)cc1COc1ccc(-n2cnnn2)cc1 | -6.3 | 6.0 | -0.1 | -7.0
CCOC(=O)N1CCC(NC(=O)c2ccc(CS(=O)(=O)c3ccccc3C)o2)CC1 | -3.9 | 2.0 | 0.6 | -4.8
O=C(NC1CCCCCC1)C1c2ccccc2C(=O)N1Cc1cccnc1 (stereo not given) | 3.2 | 4.0 | -0.1 | 3.9
CC(C)N1CCC2(CC1)N=C(c1ccc3c(c1)OCO3)CC(c1cc(Cl)ccc1O)N2 (stereo not given) | -5.3 | 34.0* | 13.8 | 2.7
CCCc1cc(=O)n2[nH]c(C)c(-c3ccccc3)c2n1 | 28.8 | . | . | 34.7*
COc1ccc(CNC(=O)C2CCN(S(=O)(=O)c3cccc4cccnc34)CC2)cc1 | 1.2 | 4.0 | -0.3 | 3.3
CC1CCCCN1CCNC(=O)c1ccc2c(=O)n(CCc3ccccc3)c(=O)[nH]c2c1 (stereo not given) | -5.9 | 48.0* | 0.7 | -2.7
Cc1cc(N2CCOCC2)nc2ccc(NC(=O)C3CCC(C)CC3)cc12 (stereo not given) | 3.9 | 8.0 | 1.1 | -4.8
COC(=O)c1[nH]c(C)c(/C(O)=C2\C(=O)C(=O)N(CCN3CCOCC3)C2c2cccs2)c1C (stereo not given) | 0.9 | 5.0 | -12.3 | 54.2*
CCN(CCCNC(=O)CN(C)S(=O)(=O)c1ccc2c(c1)CCC(=O)N2)c1cccc(C)c1 | -1.8 | 17.0 | -3.5 | -0.3
COC(=O)C1=C(C)N=c2s/c(=C/c3cccs3)c(=O)n2C1c1cccs1 (stereo not given) | 0.4 | 31.0* | 4.2 | -1.3
SMILES | FPRL1 binder | LNCaP diff act | QS inhibitor | FPR binder
O=C1C(C23CC4CC(CC(C4)C2)C3)C(=O)N(c2ccccc2)N1c1ccccc1 | 1.0 | . | . | 73.1*
COC(=O)c1ccc2c(c1)N(Cc1nc(-c3ccc(Cl)cc3)oc1C)C(=O)C1CCCN21 (stereo not given) | -5.0 | 17.0 | 3.3 | 0.5
CCOCCn1c(=O)c2c(nc3n2CCN3c2ccc(CC)cc2)n(C)c1=O | -1.7 | 2.0 | 0.0 | -0.5
COc1cc(NC(=O)c2cc(C)on2)cc(OC)c1OC | 9.3 | 5.0 | -1.6 | 1.7
O=C(CN1C(=O)CC(c2ccco2)Sc2ccccc21)Nc1ccc2c(c1)OCCO2 (stereo not given) | -0.7 | 16.0 | 83.2* | 9.4
Cc1ccc(C2/C(=C(\O)c3c(C)nc4ccccn34)C(=O)C(=O)N2CCCN2CCOCC2)o1 (stereo not given) | -0.4 | . | . | -11.2
Cc1ccc2nc(NC(=O)C(NS(=O)(=O)c3cccc4nsnc34)C(C)C)sc2c1 (stereo not given) | . | . | 7.4 | .
COc1ccc(C(=O)NCCn2ccc3ccccc32)c(OC)c1 | -2.0 | 10.0 | -0.5 | 2.1
CCOc1ccc(-n2ccnc2SCC(=O)NCc2ccc3c(c2)OCO3)cc1 | -2.2 | 13.0 | 2.3 | 4.3
CCC(C)C(NS(=O)(=O)c1ccc(C)cc1)C(=O)NCCN1CCOCC1 (stereo not given) | 5.9 | 11.0 | -2.4 | -0.8
COc1ccc(-c2oc3ncn(CCN4CCOCC4)c(=N)c3c2-c2ccc(OC)cc2)cc1 | -5.0 | 34.0* | 53.3* | -8.1
Cc1ccc(CN2CCSc3ccc(C(=O)N4CCN(c5ncccn5)CC4)cc32)cc1 | -15.5 | 44.0* | -0.9 | -0.5
CCC(Sc1nc2c(c(=O)[nH]1)CCC2)C(=O)Nc1cccc(OC)c1 (stereo not given) | -2.3 | 6.0 | -1.0 | 62.1*
O=C(NCc1ccco1)C1Cc2ccccc2CN1S(=O)(=O)c1ccccc1F (stereo not given) | -0.7 | 9.0 | -0.4 | 1.7
COc1ccc(-c2noc(CCC(=O)NCCCN3CCC(C)CC3)n2)cc1 | -7.4 | 2.0 | -1.7 | -14.9
C/C(=C1/SC(N2CCCC2)=NC1=O)c1ccc(Br)cc1 | 6.6 | 9.0 | 16.5 | 42.3*
Nc1ccc(Nc2ccccc2N)cc1 | 46.8* | 0.0 | 9.2 | 2.6
O=C(C1=C(O)C(=O)N(Cc2ccco2)C1c1ccccc1)c1cccs1 (stereo not given) | -8.9 | . | . | 71.3*
CCCCCOC(=O)Cn1c(=O)oc2ccccc21 | 23.0 | 3.0 | -0.9 | 30.8*
COc1ccccc1S(=O)Cc1ccc(C(=O)NCCc2ccc(Cl)cc2)o1 (stereo not given) | -2.5 | 16.0 | 0.2 | 5.6
CC1(C)Cc2noc(N)c2C(C)(C)N1O | -2.4 | 8.0 | -1.8 | 4.1
Cc1ccc(-c2noc(CCC(=O)NC3CCN(Cc4ccccc4)CC3)n2)cc1 | -0.9 | 32.0* | -3.1 | -2.8
Cc1ccc(C2C3=C(CC(C)(C)CC3=O)Nc3[nH]c(=S)[nH]c(=O)c32)cc1 (stereo not given) | -3.0 | 0.0 | -2.6 | 35.2*
Cc1cc(N2CCC(N(C)C3CCCC3)CC2)nc2cc(O)ccc12 | 4.3 | 44.0* | -0.1 | 3.9
Cc1cc(SCC(N)=O)nc(SCC(=O)c2ccccc2)n1 | 48.8* | 15.0 | -0.9 | 48.2*
O=C(C1=C(O)C(=O)N(c2ncccn2)C1c1ccc(Cl)cc1)c1ccco1 (stereo not given) | 18.0 | . | . | -5.7
COc1ccc(NC(=O)CSc2nc3c(c(=O)[nH]2)CCC3)cc1OC | -5.0 | 10.0 | -0.6 | 7.6

Screens as filed in PubChem.
